IL1B secr inh: inflammasome signaling inhibition, IL-1 beta readout. 360,000 compounds, 4.7% hits. THP-1 LPS/ATP IL-1B secretion, AlphaLISA, 16 h; stronger effect = lower value. activity change, % at 57.5 µM; in the data active means activity change below about -50%; inconclusive means mostly about -30% to -49%; further: on the % scale 0 is the no-effect control and ±100 the full control effect
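THP-1 cells pretreated 1 hr with compounds (up to 57.5 uM final), then stimulated with LPS (250 ng/mL final) plus ATP (1.25 mM final); secreted IL-1B measured by AlphaLISA after 16 hr, decreased signal indicating inhibition.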
ATXN viability: reduces viability in counter-screen for ATXN expression inhibitors; S2 cells (HEK-293 line with an ATXN2-luciferase reporter) viability, CellTiter-Fluor protease fluorescence, 24 h; Potency, µM (doses to about 56.7 µM), actives largely listed as cytotoxic; 400,000 compounds, 0.49% hits; further: potency means the concentration at half of the fitted maximal effect; nearly all actives have a fitted effect of over 40% in size
PINK1 modulator: PINK1 expression modulation; PINK1 immunofluorescence, high-content cytometry, 24 h; Potency, µM (titrated, usually from 76.6 µM), inactives show top-dose activation (PINK1 increase), actives largely listed as activators; 410,000 compounds, 0.2% hits; AID 624263; active means well fitted activation curve with a large enough effect; inconclusive means small, poorly fitted or top-dose-only effect; cell line not stated here; further: potency means the concentration at half of the fitted maximal effect; % of control where 0% means no effect; nearly all actives have a fitted effect of over 65% in size
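Stable cell line, 250 cells/well, 12 h attachment; compounds pinned at 5 concentrations, 24 h; CCCP control. Fixed with nuclear dye, primary antibodies 12 h at 10 degrees C, secondary plus cell stain; laser-scanning cytometer read.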
MCF10A rereplic: DNA re-replication induction in MCF 10a cells; MCF 10A DNA re-replication, Hoechst nuclear intensity, 48 h; Potency, µM (series often up to 46.1 µM), for the others: top-dose activity, positive = re-replication, most hits filed as activators; 350,000 compounds, 2.9% hits; further: potency means the concentration at half of the fitted maximal effect; % of control where 0% means no effect; nearly all actives have a fitted effect of over 50% in size
ATXN2 expr inh: reduces ATXN2 reporter expression in HEK-293 cells; HEK-293 ATXN2-luciferase reporter, luminescence, 24 h; AID 1745845; 360,000 compounds, 0.72% hits; Potency, µM (titrated, usually from 57 µM), without a hit: at the highest dose activity change, negative = inhibition, actives largely listed as inhibitors; further: potency means the concentration at half of the fitted maximal effect; on the % scale 0 is the no-effect control and ±100 the full control effect; nearly all actives have a fitted effect of over 55% in size
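qHTS (up to 57 uM final) was run with 24 h compound exposure of reporter cells at 37 °C. Each well was multiplexed: SteadyGlo luminescence measured ATXN2-luciferase expression after a fluorogenic Gly-Phe-AFC viability readout (25 uM final).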
SW480 rereplic: inducers of DNA re-replication in SW480 colon cancer cells; SW480 DNA re-replication, Hoechst DNA content imaging, 48 h; Potency, µM (top dose mostly 46.1 µM), for inactives: top-dose re-replication activation, actives largely listed as activators; 340,000 compounds, 1.8% hits; AID 624297; further: potency means the concentration at half of the fitted maximal effect; % of control where 0% means no effect; nearly all actives have a fitted effect of over 55% in size
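Hoechst fluorescence of nuclei (405 nm excitation, 500-530 nm emission) measured by plate-scanning imager after 48 hr compound exposure at 37 C; re-replication scored as increased number of nuclei with elevated intensity.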
An asterisk follows results filed as active; ! = a repeat was not active; [ ] = remark or other dose. Sampled rows, rich in hits. Any-hit rate of the full collection: about 7.1%. Unless noted, the call rests on the fitted dose curve; in most records, active means well fitted curve in the direction sought with a large enough effect; inconclusive means small, poorly fitted or top-dose-only effect, or another doubt; inactive means no such curve, though single readings can be large; an effect the other way counts as inactive or inconclusive.

CC(C(=O)NCc1ccccc1)N(Cc1ccccc1Cl)C(=O)c1snc(C(N)=O)c1N (centres undefined) was read as IL1B secr inh -75*, ATXN viability inactive, PINK1 modulator -2%, MCF10A rereplic inconclusive, ATXN2 expr inh -1% and SW480 rereplic 28%.
Screening Cc1ccc(C2=Nc3ccccc3N(CC(=O)Nc3ccccc3C)C(=O)C2)cc1C returned ATXN viability inactive, PINK1 modulator -1% and ATXN2 expr inh 42%.
O=c1[nH]c(SCc2nc3c(cnn3-c3ccccc3)c(=O)[nH]2)nc2ccccc12 was read as IL1B secr inh 5, ATXN viability inactive, PINK1 modulator inconclusive, MCF10A rereplic inconclusive, ATXN2 expr inh 67% and SW480 rereplic 0%.
For CC1(C(=O)O)Oc2cccnc2NC1=O (centres undefined) the results were IL1B secr inh 20, ATXN viability inactive, PINK1 modulator -1%, MCF10A rereplic 5%, ATXN2 expr inh 13% and SW480 rereplic 2%.
`Cc1cc(Cl)c(OCCCn2ccnc2)c(Br)c1` gave IL1B secr inh -72*, ATXN viability inconclusive, PINK1 modulator 3%, MCF10A rereplic 12%, ATXN2 expr inh -31% and SW480 rereplic -9%.
Screening COc1ccc2c(c1)OC(C)CN(CCNC(=O)c1cc3cc(F)ccc3[nH]1)C2 (centres undefined) returned ATXN viability inactive and PINK1 modulator -1%.
For CC(=O)Nc1cccc(NC(=O)c2ccc(C(=O)Nc3cccc(NC(C)=O)c3)nc2)c1 the results were IL1B secr inh 7, ATXN viability inactive, PINK1 modulator inconclusive, MCF10A rereplic 2%, ATXN2 expr inh 3% and SW480 rereplic -19%.
For COc1ccc([C@@H]2C[C@H]3CN(Cc4ccccc4OC)C(=O)[C@]34CCCN24)cc1C the results were IL1B secr inh 15, ATXN viability inconclusive, PINK1 modulator -1%, MCF10A rereplic -1% and SW480 rereplic 19%.
For Cc1cc(O)c(N=Cc2cc3c(cc2[N+](=O)[O-])OCO3)cc1C the results were IL1B secr inh 24, ATXN viability inactive, PINK1 modulator 3%, MCF10A rereplic 16µM*, ATXN2 expr inh -22% and SW480 rereplic inconclusive.
For Cc1ccc(-c2nc(NCc3cccnc3)c3ccccc3n2)cc1 the results were IL1B secr inh -76*, ATXN viability inconclusive, PINK1 modulator 6%, MCF10A rereplic inconclusive, ATXN2 expr inh 12% and SW480 rereplic 1%.
`Cc1ccccc1C(=O)Nc1cccc(OCc2cc(=O)n3cccc(C)c3n2)c1` gave PINK1 modulator 6%.
`CC(=O)Nc1ccc(S(=O)(=O)NCC2CCC(C(=O)NCc3ccccc3Cl)CC2)cc1` (centres undefined) gave PINK1 modulator 0%.
`c1ccc2nc3c(nc2c1)c1ccccc1n3CCN1CCOCC1` gave IL1B secr inh -63*, ATXN viability inactive, PINK1 modulator 5%[38.3 µM], MCF10A rereplic 18µM*, ATXN2 expr inh -28% and SW480 rereplic inconclusive.
`COc1cccc(CNC(=O)CCc2nnc3n(C)c(=O)c4sccc4n23)c1` gave PINK1 modulator 0%.
`CCn1c(C(=O)N2CCCC(C(=O)NCCCOC)C2)cc2sccc21` (centres undefined) gave PINK1 modulator 2%.
For CCN1CCCC1CNC(=O)c1ccc2c(c1)NC(=O)/C(=C\c1ccc(C)cc1)S2 (centres undefined) the results were IL1B secr inh -15, PINK1 modulator -1%, MCF10A rereplic inconclusive and SW480 rereplic inconclusive.
For COc1cccc(CNC(=O)COC(=O)c2c(NC(C)=O)sc(C)c2C)c1 the results were IL1B secr inh 9, ATXN viability inactive, PINK1 modulator 2%, MCF10A rereplic 2%, ATXN2 expr inh -13% and SW480 rereplic 16µM*.
For COCCNC(=O)Cc1c(C)c2c(cc(C)c3c(C(C)(C)C)coc32)oc1=O the results were IL1B secr inh -24, ATXN viability inactive, PINK1 modulator -1%, MCF10A rereplic 5.8µM*, ATXN2 expr inh 11% and SW480 rereplic 16µM*.
For CCOC(=O)c1sc(Nc2nc3c(OC)cccc3s2)cc1C the results were IL1B secr inh inconclusive, ATXN viability inactive, PINK1 modulator 14%, MCF10A rereplic 23µM*, ATXN2 expr inh 20% and SW480 rereplic inconclusive.
`CCn1nc(C)cc1C(=O)NCCN1Cc2ccccc2OC(c2ccccc2F)C1` (centres undefined) gave ATXN viability inconclusive and PINK1 modulator 2%.
`CCOc1ccc(C(=O)COC(=O)c2c(-c3ccccc3)noc2C)cc1` gave IL1B secr inh 29, ATXN viability inactive, PINK1 modulator 0%, MCF10A rereplic 6.5µM*, ATXN2 expr inh -26% and SW480 rereplic inconclusive.
`CCN(CC)CCCn1c2c(c(SCC(=O)Nc3ccc(C)c(F)c3)nc1=O)CCC2` gave IL1B secr inh -67*, ATXN viability inactive, PINK1 modulator 0%, MCF10A rereplic 5%, ATXN2 expr inh -2% and SW480 rereplic -1%.
`O=C(Cc1cccs1)Nc1nnc(-c2ccccc2)s1` gave IL1B secr inh 2, ATXN viability inconclusive, PINK1 modulator 4%, MCF10A rereplic 0.65µM*, ATXN2 expr inh -2% and SW480 rereplic -19%.
`CN(C)c1ccc2nc3ccc(=[N+](C)C)cc-3sc2c1` gave IL1B secr inh inconclusive, ATXN viability 25µM*!, PINK1 modulator 1%, MCF10A rereplic -9%, ATXN2 expr inh 7.9µM*! and SW480 rereplic inconclusive.
For CCNC(=O)c1cc2c(=O)n3cccc(C)c3nc2n(CCc2ccccc2)c1=N the results were IL1B secr inh 13, PINK1 modulator 0%, MCF10A rereplic inconclusive, ATXN2 expr inh -3% and SW480 rereplic inconclusive.
Screening COc1ccc(NCc2nnc(SCC(=O)Nc3nc(-c4ccccc4)cs3)n2-c2ccccc2)cc1 returned IL1B secr inh 46, ATXN viability inconclusive, PINK1 modulator inconclusive, MCF10A rereplic 10µM*, ATXN2 expr inh -31% and SW480 rereplic inconclusive.
For COc1ccc(-c2c(C)c3ccc(O)c(CN4CCN(CCO)CC4)c3oc2=O)cc1OC the results were PINK1 modulator -1% and ATXN2 expr inh -10%.
For CCc1nc(SCC(=O)c2ccc3c(c2)OCCO3)c2ccccc2n1 the results were IL1B secr inh -63*, ATXN viability inconclusive, PINK1 modulator 3%, MCF10A rereplic inconclusive, ATXN2 expr inh -18% and SW480 rereplic inconclusive.

Source: PubChem
